Potency data for 40 compounds are collected here from PubChem BioAssay (Tox21).

Several values for one entry are separate records, joined by “and”; a condition that tells them apart may be missing. Equal values may be shown once. Results filed as inconclusive are left out. Where a call stands in place of a potency, no number is given. Some structures have more than one record in an assay (separate samples or runs), and their calls can disagree. Activity calls are given as the source filed them. Calls follow the shape of the full dose curve.
Potency is read from the fitted curve at half-maximal effect.

This assay can be described thus: qHTS assay for small molecule agonists of the p53 signaling pathway - cell viability (AID 651633). Also: nearly all actives have a fitted effect of over 30% in size. Particulars: p53RE-bla HCT-116 viability, ATP luminescence, 16 h; series mostly up to 83.3 µM. The source says:
National Center for Advancing Translational Sciences [NCATS]
NIH Chemical Genomics Center [NCGC]
U.S. Environmental Protection Agency [EPA]
National Institutes of Environmental Health Sciences [NIEHS]
National Toxicology Program [NTP]
U.S. Food and Drug Administration [FDA]
p53, a tumor suppressor protein, is activated following cellular insult, including DNA damage and other cellular stresses. The activation of p53 regulates cell fate by inducing DNA repair, cell cycle arrest, apoptosis, or cellular senescence. The activation of p53, therefore, is a good indicator of DNA damage and other cellular stresses. […] The activation of the reporter gene under culture conditions can be detected by fluorescence intensity. This cell line was used to screen the Tox21 compound library in a 1536-well plate format and to identify agonists that activate the p53 signaling pathway.
Tox21 Assay Protocol Summary:
The p53RE-bla cells were dispensed at 4,000 cells/5 ul/well in 1536-well black wall/clear bottom plates using a Multidrop dispenser. After the assay plates were incubated at a 37 C/5% CO2 incubator for 5 hours, 23 nL of compounds dissolved in DMSO, positive controls or DMSO only was transferred to the assay plate by a pin tool. The plates were incubated at 37 C for 16 hours. After 1 uL of LiveBLAzerTM B/G FRET substrate was added using a Flying Reagent Dispenser, the plates were incubated at room temperature for 2 hours, and fluorescence intensity was measured by an Envision plate reader.
For cell viability readout that measures cytotoxicity, 4 ul/well of CellTiter-Glo reagent was added into the assay plates using a Flying Reagent Dispenser. After 30 min incubation at room temperature, the luminescence intensity in the plates was measured using a ViewLux plate reader.
(Quantitative high-throughput screening tests each substance at several concentrations.)
Regarding `CN1[C@@H]2CC(OC(=O)[C@H](CO)c3ccccc3)C[C@H]1[C@@H]1O[C@@H]12` (stereo not given in full), the Potency result was “inactive”.

`O=c1[nH]cc(F)c(=O)[nH]1`: the Potency was 1.06 µM (active) and 991 nM (active).

Consider `NC1CCCCC1`, for which the Potency result was “inactive”.

Turning to `COc1ccc2c(c1)c(CC(=O)O)c(C)n2C(=O)c1ccc(Cl)cc1`, the Potency result is “inactive”.

With `CCCCC1(COC(=O)CCC(=O)O)C(=O)N(c2ccccc2)N(c2ccccc2)C1=O`, the Potency entry is “inactive”.

Consider `CS(=O)(=O)OCCCCOS(C)(=O)=O`, for which the Potency entry is “inactive”.

Take `COc1cccc(O)c1O`: the Potency entry was “inactive”.

In the case of `CN(C)CCOC(C)(c1ccccc1)c1ccccn1` (stereo not given), the Potency result was “inactive”.

Take `O=C1OC2(c3ccccc31)c1cc(Br)c(O)c(Br)c1Oc1c2cc(Br)c(O)c1Br`: the Potency entry was “inactive”.

On to `CCCCNC(=O)NS(=O)(=O)c1ccc(C)cc1`, for which the Potency entry is “inactive”.

Regarding `C=C(C)C(=O)OCC(C)O` (stereo not given), the Potency result is “inactive”.

As to `NS(=O)(=O)c1cc2c(cc1Cl)NCNS2(=O)=O`, the Potency entry is “inactive”.

On to `NC(CO)(CO)CO`, for which the Potency entry is “inactive”.

On to `CC(C)NCC(O)c1ccc(O)c(O)c1` (stereo not given), for which the Potency result was “inactive”.

In the case of `CC(O)(P(=O)(O)O)P(=O)(O)O`, the Potency result is “inactive”.

For the compound `Nc1c2c(nc3ccccc13)CCCC2`, the Potency result is “inactive”.

For the compound `O=C1c2c(O)cccc2Cc2cccc(O)c21`, the Potency result is “inactive”.

For `Cc1cc(=O)oc2cc(O)ccc12`, the Potency result is “inactive”.

Consider `C/C=C/C=C/C(=O)O`, for which the Potency result is “inactive”.

`Nc1ccc([N+](=O)[O-])cc1O`: the Potency entry is “inactive”.

On to `CCCCCCCCCCCC[N+](C)(C)Cc1ccccc1`, for which the Potency is 18.8 µM (active) and 47.6 µM (active) and 29.7 µM (active).

For `NS(=O)(=O)O`, the Potency result was “inactive”.

`CCCCC(CC)C(=O)O` (stereo not given): the Potency entry was “inactive”.

For the compound `CCN(CC)C(=O)c1cccc(C)c1`, the Potency entry is “inactive”.

`CC/C(=C(\c1ccccc1)c1ccc(OCCN(C)C)cc1)c1ccccc1`: the Potency was 54.5 µM (active) [middle of 5 runs].

As for `C=CCc1ccc(O)c(OC)c1`, the Potency entry is “inactive”.

On to `C[C@](N)(Cc1ccc(O)c(O)c1)C(=O)O`, for which the Potency entry is “inactive”.

In the case of `CC1(C)S[C@@H]2[C@H](NC(=O)[C@H](N)c3ccccc3)C(=O)N2[C@H]1C(=O)O`, the Potency entry is “inactive”.

For `CC(=O)Nc1c(I)c(NC(C)=O)c(I)c(C(=O)O)c1I`, the Potency entry was “inactive”.

`C=C1CC[C@H](O)C/C1=C\C=C1/CCC[C@]2(C)[C@@H]([C@H](C)CCCC(C)C)CC[C@@H]12`: the Potency is 26.6 µM (active) and 60.6 µM (active).

In the case of `OC[C@H]1O[C@H](O[C@]2(CCl)O[C@H](CCl)[C@@H](O)[C@@H]2O)[C@H](O)[C@@H](O)[C@H]1Cl`, the Potency entry was “inactive”.

In the case of `CCCCCCc1ccc(O)cc1O`, the Potency entry is “inactive and 54.6 µM (active) and 61.1 µM (active)”.

As for `CN(C)C(=S)SC(=S)N(C)C`, the Potency entry was “inactive and 243 nM (active)”.

Turning to `Cc1c(C(=O)O)c(O)cc2c1C(=O)c1c(O)c([C@@H]3O[C@H](CO)[C@@H](O)[C@H](O)[C@H]3O)c(O)c(O)c1C2=O`, the Potency result is “inactive”.

Regarding `CN(N=O)C(=O)N[C@@H]1[C@@H](O)[C@H](O)[C@@H](CO)O[C@@H]1O`, the Potency result was “inactive”.

Consider `CN(C)C(=O)Nc1ccc(Cl)c(Cl)c1`, for which the Potency result is “inactive”.

In the case of `Cc1ncc([N+](=O)[O-])n1CCO`, the Potency entry is “inactive”.

On to `CN(C)CCOC(c1ccccc1)c1ccccc1`, for which the Potency result is “inactive”.

Take `CCCCOC(=O)c1ccc(O)cc1`: the Potency result is “inactive”.

Regarding `CCCc1cc(=O)[nH]c(=S)[nH]1`, the Potency result was “inactive”.
